Compounds with a hit are over-represented: about 5.8% of the library has one in this group of screens.
VP16 counter: inhibits Gal4-VP16 luciferase reporter, ROR gamma counter-screen; AID 2546; Drosophila S2 Gal4-VP16 UAS-luciferase, luminescence, 20 h; Potency, µM (highest dose often 53.6 µM), actives largely listed as inhibitors; 310,000 tested, 3.5% active;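 also: Gal4-VP16 expression switched on by copper sulfate through the metallothionein promoter; nearly all actives have a fitted effect of over 50% in size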
TRPV1 potentiator: enhances activation of the human vanilloid receptor TRPV1 | AID 540277 | potentiation, % at 8.33 µM | TRPV1-expressing cells, Fluo-8 calcium influx, capsaicin EC20 potentiation | Q8NER1 | 320,000 tested, 0.02% active; in the data active = potentiation above about 80%; inconclusive = between about 30% and that limit
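TRPV1-expressing cells were cultured overnight at 35.5C and loaded with Fluo-8 calcium dye for 40 to 90 min at room temperature. After a 10 s baseline, compound was added and calcium influx was read kinetically for 3 min (ex 480/em 520 nm).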
TRPV1 agonist: activates the human vanilloid receptor TRPV1; Q8NER1; TRPV1-expressing cells, Fluo-8 calcium influx, agonist mode; activation, % at 8.33 µM; 320,000 tested, 0.19% active; in the data active = activation above about 80%; inconclusive = between about 30% and that limit
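Fluo-8 calcium influx in TRPV1-expressing cells, kinetic read (ex 480/em 520 nm). Compound added and read 3 min for agonist activity, followed by capsaicin at EC20 final and 2 min further read for enhancement.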
RORgamma inh: ROR gamma (mouse) transcription inhibition | P51450 | Drosophila S2 Gal4-RORgamma UAS-luciferase reporter, 20 h | Potency, µM (highest dose often 53.6 µM), usual class: inhibitors | 310,000 tested, 5.4% active; also: nearly all actives have a fitted effect of over 60% in size
Target sequence (P51450 whole entry, looked up, the tested form may be a part): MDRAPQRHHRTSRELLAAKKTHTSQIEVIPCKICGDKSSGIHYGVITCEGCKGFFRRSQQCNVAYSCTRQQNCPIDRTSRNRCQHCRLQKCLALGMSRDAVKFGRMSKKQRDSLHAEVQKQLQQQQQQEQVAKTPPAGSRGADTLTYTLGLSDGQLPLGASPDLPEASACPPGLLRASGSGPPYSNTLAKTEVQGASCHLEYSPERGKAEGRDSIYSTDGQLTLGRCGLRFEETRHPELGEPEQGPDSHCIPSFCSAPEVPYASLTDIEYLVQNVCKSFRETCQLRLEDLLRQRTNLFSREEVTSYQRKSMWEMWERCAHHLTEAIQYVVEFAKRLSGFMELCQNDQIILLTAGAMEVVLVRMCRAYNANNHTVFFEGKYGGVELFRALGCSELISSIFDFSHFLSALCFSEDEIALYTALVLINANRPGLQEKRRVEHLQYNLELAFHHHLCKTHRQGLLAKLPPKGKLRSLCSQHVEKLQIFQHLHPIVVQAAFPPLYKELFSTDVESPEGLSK
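Stably transfected Drosophila Schneider cells are the test system, with ROR gamma fused to Gal4 and luciferase under UAS control; luminescence is read after 20 hr of 700 uM copper sulfate induction at ambient temperature.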
uPA surface inh: inhibitors of cell surface uPA generation; cell surface uPA generation assay, qHTS; Potency, µM (doses to about 38.3 µM), hits mostly inhibitors; 330,000 tested, 0.31% active; AID 540303; active = well fitted inhibition curve with a large enough effect; inconclusive = small, poorly fitted or top-dose-only effect; inactive = no such curve, though single readings can be large or run the other way; tested in mouse RAW 264.7 cells; also: nearly all actives have a fitted effect of over 55% in size
A number is an active result; – = inactive; ? = inconclusive; · = no result given; [ ] = another dose, or the depositor's remark. Unless noted, calls follow the shape of the dose curve; as a rule, active = well fitted curve in the direction sought with a large enough effect; inconclusive = small, poorly fitted or top-dose-only effect, or another doubt; inactive = no such curve, though single readings can be large; an effect the other way counts as inactive or inconclusive.

SMILES	VP16 counter	TRPV1 potentiator	TRPV1 agonist	RORgamma inh	uPA surface inh
O=C(Oc1ccc(Cl)c2cccnc12)c1cccc([N+](=O)[O-])c1	1.6µM	–	–	1.1µM	–
O=C(CCC(=O)OCC(=O)c1ccc(-c2ccccc2)cc1)Nc1cccc(Cl)c1	13µM	–	–	7.1µM	–
CC[C@H](C)[C@H](NC(=O)[C@H](CC(=O)O)NC(=O)[C@H](CC(C)C)NC(=O)[C@H](Cc1cnc[nH]1)NC(=O)[C@H](C)NC(=O)[C@H](Cc1ccccc1)NC(=O)[C@H](Cc1ccc(O)cc1)NC(=O)[C@@H](NC(=O)[C@H](C)NC(=O)[C@H](CCC(=O)O)NC(=O)[C@H](CCC(=O)O)NC(=O)[C@H](CC(=O)O)NC(=O)CCC(=O)O)C(C)C)C(=O)N[C@H](C(=O)N[C@@H](Cc1c[nH]c2ccccc12)C(=O)O)[C@@H](C)CC	–	·	·	–	·
CCC(C)Nc1nc(C)nc2c1oc1ccccc12 (stereo unspecified)	?	–	?	–	?
N#CC(C#N)=C1C=CC=CN1/C(=C\c1ccco1)C(=O)c1ccc(-c2ccccc2)cc1	3.16µM	–	–	3.98µM	–
CC(C)OC(=O)Cc1nc2sc(-c3ccccc3)cc2c(=O)[nH]1	–	?	–	–	?
Nc1nc(N2CCOCC2)n[nH]1	–	–	–	–	–
O=C(O)COc1ccccc1/C=N/NC(=O)c1ccc2c(c1)OCCO2	?	–	–	?	?
CC1=NN(C(=O)c2csc(C(C)C)c2)C(O)(C(F)(F)F)C1 (stereo unspecified)	4.5µM	–	–	5µM	–
S=c1[nH]nc(-c2ccco2)n1/N=C/c1ccc(Cl)cc1	4µM	–	–	4.5µM	–
CCn1nc(C)cc1-c1nnc(Sc2ncc([N+](=O)[O-])s2)n1C	4.5µM	–	–	5µM	?
Clc1ccc(/C=C\c2nccc3c2[nH]c2ccccc23)cc1	?	–	?	1.6µM	–
COc1ccc(/C=N/Nc2nnc(-c3ncc[nH]3)c3ccccc23)cc1	4.5µM	–	–	2.8µM	–
COc1ccccc1C(C)NC(=O)CCC(=O)N1CCN(S(=O)(=O)c2ccc(Cl)cc2)CC1 (stereo unspecified)	·	·	·	·	–
CCC(O)(CC)C(=O)N/N=C/c1cc(Br)cc(Br)c1O	3.2µM	–	–	0.79µM	–
Cc1ccc(CCC(=O)Nc2nccs2)o1	28µM	–	–	–	–
COC(=O)C1=C(C)C(c2ccc(OC)cc2)NC(=O)N1 (stereo unspecified)	–	–	–	–	–
CCOC(=O)c1nc(Nc2cc(Cl)ccc2OC)c2ccccc2n1	–	–	–	–	–
S=c1[nH]nc(-c2ccco2)n1/N=C/c1ccccc1Cl	22µM	–	–	3.2µM	–
N#C/C(=C/c1ccccc1[N+](=O)[O-])c1nnc2n1CCCCC2	–	–	–	–	–
CCCn1c(-c2ccc(F)cc2)nc2c(NCCCN3CCCCC3C)nc(C)nc21 (stereo unspecified)	–	·	·	–	·
Cc1cc(C)n(-c2nc(NCCO)c3c4c(sc3n2)CCCC4)n1	4.5µM	–	–	3.2µM	–
Nc1ccc(C(=O)N/N=C\C=C\c2ccc([N+](=O)[O-])cc2)cc1	–	–	–	–	–
CS(=O)(=O)Nc1ccc(Cc2ccc(NS(C)(=O)=O)cc2)cc1	?	–	–	–	–
O=C(N[C@@H]1CCC(=O)N(CC[C@H](Sc2ccccc2)c2ccccc2)CC1)OCc1ccccc1	–	–	–	–	–
SMILES	VP16 counter	TRPV1 potentiator	TRPV1 agonist	RORgamma inh	uPA surface inh
CC(/C=N/n1c(-c2ccco2)n[nH]c1=S)=C\c1ccccc1	–	–	–	?	–
Cc1ccc(C(=O)NC(=S)N2CCN(c3cc(C)ccc3C)CC2)cc1	1µM	–	?	1µM	–
Cc1ccc(/C=C2\SC(=S)N(CCCC(=O)Nc3cc(C)on3)C2=O)cc1	?	–	–	0.79µM	–
Cc1ccc(NC(=S)Nc2cccc3cnccc23)c(C)c1	–	–	–	16µM	–
CCNC(=S)Nc1ccccc1-c1ccccc1	11µM	–	–	8.9µM	–
Nc1[nH]c(N=NC(=O)c2ccccc2O)c2ccccc12	?	–	–	?	–
COc1ccc(-c2ccc3c(n2)CCCN3C[C@H](O)CN2CCCc3nc(-c4ccc(Br)cc4)ccc32)cc1	–[10 µM]	·	·	–[10 µM]	·
COc1ccc2c(c1OC)C(Cc1ccccc1)N1CCc3cc4c(cc3C1=C2)OCO4 (stereo unspecified)	14µM	·	·	?	·
Cc1cc(F)ccc1S(=O)(=O)Nc1ccccc1C(=O)NCc1ccccn1	–	–	–	–	–
COc1ccc(OC(=O)COc2ccc(C)cc2)cc1	–	–	–	–	–
CC1CCCN(c2ncnc3c2cnn3-c2ccc(Cl)cc2)C1 (stereo unspecified)	–	–	–	–	2.2µM
Fc1cccc(/C=N/Nc2ccc3ccccc3n2)c1	?	–	–	7.08µM	–
CCOc1ccc(OCC(=O)Nc2nccs2)cc1	–[10 µM]	–	–	13µM	–
COc1ccc(Cl)cc1NC(=O)C1CC(c2ccccc2O)=NO1 (stereo unspecified)	–	?	–	–	–
CCOc1ccc(-c2c(C(=O)N/N=C/c3ccsc3)nnn2-c2nonc2N)cc1	?	–	?	–	–
CO/N=C(/C)CCC(=O)OC[C@@H]1O[C@H](c2ccccc2)C=C[C@@H]1Oc1ccc(OC)cc1	–[10 µM]	·	·	–[10 µM]	·
O=C(N/N=C/c1cc(Br)c(Br)o1)c1ccc2c(c1)OCCO2	–	·	·	–	–
Cc1ccc(-c2nnc(N3CCCCC3)c3ccccc23)cc1S(=O)(=O)N(C)C	17.8µM	–	–	–	–
COC(=O)CCCn1c(C)cc(C(=O)CCl)c1C	–	–	–	8.9µM	–
CCCCNC(=S)NNC(=O)c1ccco1	?	–	–	13µM	–
COc1ccc(CNC(=O)c2ccc(Cn3nc(C)c([N+](=O)[O-])c3C)o2)cc1	5.01µM	–	–	5.62µM	–
Cc1ccc(C(=O)Nc2nc(-c3ccccn3)cs2)cc1S(=O)(=O)N1CCOCC1	·	–	?	·	?
C#CCn1cc(C=C2C(=O)c3ccccc3C2=O)c2ccccc21	–	–	–	?	–
NNc1nc2c(Cl)ccc(Cl)c2s1	18µM	–	–	11µM	–
CC(/C=C/c1ccccc1)=N/NC(=O)c1cccc(Br)c1	3.5µM	–	–	2.2µM	–
COc1ccc(/C=C(\C#N)c2nc(-c3cc4c(ccc5ccccc54)oc3=O)cs2)cc1O	·	–	–	·	·
CCOc1ccc(-c2c(C(=O)N/N=C(\C)c3ccco3)nnn2-c2nonc2N)cc1	–	–	–	–	–
Cc1cc2c(c(=O)o1)C1O[C@](c3ccsc3)(Cc3ccccc31)O2	–[10 µM]	–	–	–[10 µM]	·
Cc1c(C(=O)Nc2ccncc2)sc2nc(-c3ccccc3)cn12	?	–	90	–	?
COc1ccc(OC2C=CC(C#Cc3ccc(C(C)(C)C)cc3)OC2CO)cc1 (stereo unspecified)	–[10 µM]	·	·	–[10 µM]	·
